From PubChem
D2 antag = antagonizes the human D2 dopamine receptor; P14416; HEK293 TREx D2 cells, calcium flux, dopamine EC80; inhibition, % at 10 µM; 340,000 tested, 2% active; AID 485344; in the data active means inhibition above about 30%; inactive means below that, where a call was filed
Target sequence (P14416 whole entry, looked up): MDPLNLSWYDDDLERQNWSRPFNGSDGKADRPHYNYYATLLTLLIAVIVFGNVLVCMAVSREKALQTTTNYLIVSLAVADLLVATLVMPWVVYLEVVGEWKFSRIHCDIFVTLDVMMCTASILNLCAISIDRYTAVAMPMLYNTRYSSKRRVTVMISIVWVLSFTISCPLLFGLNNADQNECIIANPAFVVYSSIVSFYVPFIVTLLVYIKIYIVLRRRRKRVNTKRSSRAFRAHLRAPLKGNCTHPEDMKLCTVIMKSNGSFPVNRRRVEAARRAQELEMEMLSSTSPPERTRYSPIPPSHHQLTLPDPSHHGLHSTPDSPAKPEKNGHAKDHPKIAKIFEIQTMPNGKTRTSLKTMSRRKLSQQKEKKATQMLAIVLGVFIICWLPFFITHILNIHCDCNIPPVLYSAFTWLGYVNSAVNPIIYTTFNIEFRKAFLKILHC
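Tetracycline-induced HEK293 T-REx cells expressing D2 force-coupled to calcium signalling were dye-loaded, exposed to compound for 180 s, then challenged with an EC80 of dopamine; calcium flux was followed kinetically for a further 180 s.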
D2 PAM-1 = D2 dopamine receptor (human) potentiation | 340,000 tested, 0.34% active | AID 485347 | P14416 | potentiation, % at 10 µM | HEK293 T-REx D2, calcium flux, EC20 dopamine potentiation;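 active means potentiation over 3 SD above the plate norm, cut at about 30% in these data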
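Potentiation of an EC20 dopamine calcium response measured kinetically over 180 s, after a preceding 180 s compound-only read flagging agonists. Cells: inducible Hek293 Trex D2 line, 4000/well, cultured overnight at 30 C before dye loading.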
D2 ag-1 = D2 dopamine receptor (human) agonism. P14416. HEK293 T-REx D2 cells, calcium flux agonist mode. activation, % at 2 µM. 340,000 tested, 0.53% active;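 active means activation over 3 SD above normal in the single-dose calcium agonist read, cut at about 30% in these data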
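Calcium-flux readout, 1 cycle/sec over 180 s following compound pin transfer, in inducible HEK293 Trex D2 cells (force-coupled); dopamine controls included. Positive calcium responses during this window marked compounds as potential agonists.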
D2 PAM-2 = positive allosteric modulators of human D2 dopamine receptor; P14416; DiscoveRx D2 beta-arrestin cells, luminescence, 90 min; 100% = 57 uM dopamine signal; potentiation, % (no concentration beside the values); 360,000 tested, 0.23% active; AID 624464; in the data active means potentiation above about 50%; inconclusive means mostly about 30% to 49%
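PathHunter beta-arrestin assay in DiscoveRx D2 cells. Compounds were added with an EC20 of dopamine (50 nM final) for 90 min at 37 deg C. Luminescence was read 1 h after detection reagent, with 57 uM dopamine as the EC100 control.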
D2 ag-2 = agonists of human D2 dopamine receptor (beta-arrestin); P14416; AID 624465; DiscoveRx PathHunter D2 beta-arrestin, luminescence, 90 min; 100% = 57 uM dopamine signal; 360,000 tested, 0.084% active; activation, % (no concentration beside the values); in the data active means activation above about 40%; inconclusive means between about 15% and that limit
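DiscoveRx PathHunter D2 beta-arrestin cells (2,100/well) attached overnight, then compound-stimulated 90 min at 37 C in HBSS/10 mM HEPES/0.1% Tween-20 buffer; beta-galactosidase complementation read by luminescence after 1 h at ambient temperature. Dopamine 57 uM final (EC100) as control.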
A number is an active result; . = inactive; ? = inconclusive; / = not tested or not shown. The list is not random: actives were taken first. Their share in the collection is about 2.4%.

SMILES | D2 antag | D2 PAM-1 | D2 ag-1 | D2 PAM-2 | D2 ag-2
CCCOc1ccc(NC(=O)CC2C(=O)N(c3cccc(C)c3)C(=O)N2CCc2ccncc2)cc1 (stereo unspecified) | / | . | . | / | /
COc1ccc(CCN2C(=O)c3[nH]nc(-c4ccccc4O)c3C2c2cccc(OC)c2)cc1 (stereo unspecified) | / | . | . | / | /
CC1CCN(c2oc(-c3ccc(F)cc3)nc2C#N)CC1 | . | . | . | . | .
N#Cc1ccc(Nc2ccccc2)c(N)c1 | 31 | . | . | . | .
O=C1CSc2ccc(C(=O)NCC(c3ccco3)N3CCCCC3)cc2N1 (stereo unspecified) | 36 | . | . | . | .
COC(=O)C1=C(O)/C(=C\c2cc(C)n(-c3ccccc3C)c2C)N=C1C | 32.1 | . | . | . | .
O=C1c2ccncc2C(=O)N1c1cccc(Cl)c1 | . | . | . | . | .
Cc1cc(C(=O)CSc2nnc(-c3ccc(F)cc3)o2)c(C)n1CC1COc2ccccc2O1 (stereo unspecified) | 41.2 | . | . | . | .
CCOc1ccccc1C(O)C1=CC(=O)c2ccccc2C1=O (stereo unspecified) | / | / | / | 57.6 | .
COc1ccc(NC(=O)c2ccc(-n3cccn3)c([N+](=O)[O-])c2)cc1 | 45 | . | . | . | .
Cc1ncc(CN2CCC(CO)(CCc3ccccc3)CC2)s1 | 81 | . | . | . | .
COc1cc(-c2nc(CN3CCN(c4ncccn4)CC3)c(C)o2)ccc1F | . | . | 31 | . | ?
Cc1c(C(=O)NCCC2=CCCCC2)oc2ccc(S(=O)(=O)N3CCOCC3)cc12 | . | . | . | . | .
COC(=O)c1sc2cccc(F)c2c1S(=O)(=O)Nc1ccc(N(C)C)cc1 | / | . | . | / | /
CCOc1ccccc1NC(=O)c1ccc2c(Cl)c3c(nc2c1)CCC3 | / | . | / | / | /
O=c1c(/C=C(\O)c2ccc(F)cc2)nc2ccccc2n1-c1ccccc1 | . | . | 44 | . | .
N#Cc1ccc(CSc2ccc(S(=O)(=O)N3CCCC3)cn2)cc1 | 30 | . | . | . | .
NS(=O)(=O)c1ccc(NC(=O)CN2CCN(c3ccc(F)cc3)CC2)cc1 | / | . | . | / | /
Cc1ccc(SCC(=O)NC(C)(C)C)cc1 | 36.8 | . | . | . | .
CCOc1ccccc1CNCc1c(C(=O)O)c(C)n(Cc2ccc(Cl)cc2)c1C | / | . | . | / | /
CCOC(=O)/C(=C\c1ccc(N2CCC(c3ccccc3)=N2)cc1)C(C)=O | / | / | / | . | .
Cc1cc(NC(=O)CCC(=O)N(Cc2ccco2)C2(C(=O)NC3CCCC3)CCCCC2C)no1 (stereo unspecified) | 34 | . | . | . | .
Cc1ccccc1OCc1nc2c3cnn(-c4cccc(F)c4)c3ncn2n1 | / | . | . | / | /
COc1ccc(CCNC(=O)Cc2c(C)c3c(cc(C)c4c(C)coc43)oc2=O)cc1OC | / | . | . | / | /
COc1ccc2c(c1)sc1ncc(C(=O)NCc3cccc(Cl)c3)c(=O)n12 | / | . | / | / | /
SMILES | D2 antag | D2 PAM-1 | D2 ag-1 | D2 PAM-2 | D2 ag-2
COc1ccc(C(=O)NCC2OCCc3ccccc32)cc1 (stereo unspecified) | . | . | . | . | .
CCc1ccc(NC(=O)CC2C(=O)N(c3cccc(C)c3)C(=O)N2Cc2ccco2)cc1 (stereo unspecified) | / | . | / | / | /
CCC(C)NS(=O)(=O)c1ccc(OCC(=O)NCC2CCCO2)cc1 (stereo unspecified) | . | 34 | . | . | .
CCOC(=O)c1cnn(Cc2cccc(Cl)c2)c1C | 56 | . | . | . | .
Cc1cccc(NC(=O)CCNS(=O)(=O)c2cccc3nonc23)c1C | 31 | . | . | . | .
O=C(CSc1ccc2nc(-c3ccccc3)cn2n1)Nc1ccccc1 | / | . | . | / | /
CCOC(=O)CNC(=O)CSc1nnc(-c2ccco2)n1N | 34 | . | . | . | .
CN(C)c1ccc(O)c2c1CC1CC3C(N(C)C)C(=O)C(C(N)=O)=C(O)[C@@]3(O)C(=O)C1=C2O (stereo partly specified) | / | / | / | . | .
CCc1ccc2oc(-c3cc(NC(=O)c4cc([N+](=O)[O-])ccc4N4CCOCC4)ccc3Cl)nc2c1 | / | . | . | / | /
CC1(C)CC(n2c(NCCO)nc3c(c2=O)C2(CCCC2)Cc2ccccc2-3)CCO1 (stereo unspecified) | . | 34 | . | . | .
O=c1ccc2ccccc2c2ccccc12 | / | / | / | . | .
C=CCN1C(=O)N/C(=C/c2ccc(C)o2)C1=O | . | . | 39.2 | . | .
O=C(NCc1cccnc1)c1ccc(COc2ccccc2Br)cc1 | 53 | . | . | . | .
CCCCCCCCCCCNC(=O)c1ccoc1C | . | . | / | . | .
O=C(COC(=O)C1CCN(S(=O)(=O)c2cc([N+](=O)[O-])ccc2Cl)CC1)Nc1ncc(Cl)cc1Cl | . | . | . | 70 | .
C=CCNC(=S)NNC(=O)C(CCC(C)C)CC(C)O (stereo unspecified) | 45 | . | . | . | .
Cc1ccccc1NCC(=O)N/N=C/c1c(C)c(C(=O)c2ccc(Cl)cc2)n2ccccc12 | 32.0 | . | . | . | .
Cc1ccc(OCCCN(C)C)c(Br)c1 | 37 | . | . | . | .
Clc1ccc(OCCCN2CCc3ccccc3C2)c(Br)c1 | 63.9 | . | . | . | .
CCOC(=O)c1ccc(NC(=S)N(CCCN2CCCC(C)C2)Cc2cccs2)cc1 (stereo unspecified) | 40 | . | . | . | .
CCOc1ccc(CC(=N)C2=C(O)CC(C)(C)CC2=O)cc1OCC | . | . | . | . | .
O=C(Nc1ccccc1O)c1cc2cc(Br)ccc2oc1=O | . | . | . | . | .
C/C(=N\Nc1nc(C)cc(=O)[nH]1)C1CC1 | . | . | . | . | .
COc1ccc(C(c2nnnn2C2CCCCC2)N2CCN(c3ccc(OC)cc3)CC2)cc1 (stereo unspecified) | . | . | . | . | .
CCCCN(C(=O)C1CC(=O)N(c2ccc(C)cc2)C1)c1c(N)n(CCC)c(=O)[nH]c1=O (stereo unspecified) | 38 | . | . | . | .
SMILES | D2 antag | D2 PAM-1 | D2 ag-1 | D2 PAM-2 | D2 ag-2
COc1ccc(NC(=S)N(CCCN2CCC(C)CC2)Cc2cccs2)cc1 | . | / | . | . | .
O=C(CSc1ncccn1)NC(=O)c1ccccc1 | . | 34 | . | . | .
CC(S(=O)(=O)c1ccccc1)S(=O)(=O)c1ccccc1 | / | / | / | . | .
CCc1nnc(NC(=O)c2ccc(S(=O)(=O)N3CCCC3)cc2)s1 | . | . | . | . | .
CC(=O)Nc1ccc(S(=O)(=O)NCC2CCCO2)cc1 (stereo unspecified) | / | / | / | . | .
O=C(/C=C/c1cccs1)NC1CCCC1 | . | . | . | . | .
O=C(CSc1nc2c([nH]c3ccccc32)c(=O)n1-c1ccc(F)cc1)NCc1ccc(F)cc1 | / | . | . | / | /
